# Measurements taken from publication PMC11062922 (Nature Chemical Biology, 2023).
# Where two headings read alike, the source gives them in different places.
# Assays:
# AAK1 = system: AAK1; parameters: species or system human, MV4-11 + K-562 + COLO205 + SK-N-BE2 + OVCAR-8; details: read-out: apparent Kd, n = 1
# BMP2K = system: BMP2K; parameters: species or system human, MV4-11 + K-562 + COLO205 + SK-N-BE2 + OVCAR-8; details: read-out: apparent Kd, n = 1
# CLK4 = system: CLK4; parameters: species or system human, MV4-11 + K-562 + COLO205 + SK-N-BE2 + OVCAR-8; details: read-out: apparent Kd, n = 1
# CSNK2A1;CSNK2A3 = system: CSNK2A1;CSNK2A3; parameters: species or system human, MV4-11 + K-562 + COLO205 + SK-N-BE2 + OVCAR-8; details: read-out: apparent Kd, n = 1
# CSNK2A2 = system: CSNK2A2; parameters: species or system human, MV4-11 + K-562 + COLO205 + SK-N-BE2 + OVCAR-8; details: read-out: apparent Kd, n = 1
# GAK = system: GAK; parameters: species or system human, MV4-11 + K-562 + COLO205 + SK-N-BE2 + OVCAR-8; details: read-out: apparent Kd; compound concentrations:100 nM and 1000 nM (sheet 'Samples'); n = 1
# NUAK1 = system: NUAK1; parameters: species or system human, MV4-11 + K-562 + COLO205 + SK-N-BE2 + OVCAR-8; details: read-out: apparent Kd, n = 1
# Q6ZSR9 = Q6ZSR9 (human, UniProt Q6ZSR9); parameters: species or system MV4-11 + K-562 + COLO205 + SK-N-BE2 + OVCAR-8; details: read-out: apparent Kd, n = 1
# SIK2 = system: SIK2; parameters: species or system human, MV4-11 + K-562 + COLO205 + SK-N-BE2 + OVCAR-8; details: read-out: apparent Kd, n = 1
# CLK1 = system: CLK1; parameters: species or system human, MV4-11 + K-562 + COLO205 + SK-N-BE2 + OVCAR-8; details: read-out: apparent Kd; compound concentrations:100 nM and 1000 nM (sheet 'Samples'); n = 1
# FLT4 = system: FLT4; parameters: species or system human, MV4-11 + K-562 + COLO205 + SK-N-BE2 + OVCAR-8; details: read-out: apparent Kd; compound concentrations:100 nM and 1000 nM (sheet 'Samples'); n = 1
# GSK3A = system: GSK3A; parameters: species or system human, MV4-11 + K-562 + COLO205 + SK-N-BE2 + OVCAR-8; details: read-out: apparent Kd, n = 1
# GSK3B = system: GSK3B; parameters: species or system human, MV4-11 + K-562 + COLO205 + SK-N-BE2 + OVCAR-8; details: read-out: apparent Kd, n = 1
# PAK4 = system: PAK4; parameters: species or system human, MV4-11 + K-562 + COLO205 + SK-N-BE2 + OVCAR-8; details: read-out: apparent Kd, n = 1
# PKN1 = system: PKN1; parameters: species or system human, MV4-11 + K-562 + COLO205 + SK-N-BE2 + OVCAR-8; details: read-out: apparent Kd, n = 1
# PKN3 = system: PKN3; parameters: species or system human, MV4-11 + K-562 + COLO205 + SK-N-BE2 + OVCAR-8; details: read-out: apparent Kd; compound concentrations:100 nM and 1000 nM (sheet 'Samples'); n = 1
# PRKAG1 = system: PRKAG1; parameters: species or system human, MV4-11 + K-562 + COLO205 + SK-N-BE2 + OVCAR-8; details: read-out: apparent Kd, n = 1
# RET = system: RET; parameters: species or system human, MV4-11 + K-562 + COLO205 + SK-N-BE2 + OVCAR-8; details: read-out: apparent Kd, n = 1
# MELK = system: MELK; parameters: species or system human, MV4-11 + K-562 + COLO205 + SK-N-BE2 + OVCAR-8; details: read-out: apparent Kd; compound concentrations: 100 nM and 1000 nM (sheet 'Samples'), CATDS: 8.8391559742386702E-3; n = 1
# [1] = compound concentrations:100 nM and 1000 nM (sheet 'Samples')
# Q6ZSR9, sequence (Q6ZSR9 whole entry, looked up): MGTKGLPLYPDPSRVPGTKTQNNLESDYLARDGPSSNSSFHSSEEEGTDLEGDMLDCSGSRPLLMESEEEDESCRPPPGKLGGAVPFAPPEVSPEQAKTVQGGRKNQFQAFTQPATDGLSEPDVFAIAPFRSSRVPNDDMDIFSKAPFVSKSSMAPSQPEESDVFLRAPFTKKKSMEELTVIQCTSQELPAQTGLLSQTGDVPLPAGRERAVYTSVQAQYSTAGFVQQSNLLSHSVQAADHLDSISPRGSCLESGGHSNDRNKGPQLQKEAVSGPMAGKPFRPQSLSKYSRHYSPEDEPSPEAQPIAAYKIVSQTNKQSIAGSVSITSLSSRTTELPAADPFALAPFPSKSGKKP
smiles,measurement,setting,value
CC(C)Oc1ccc2c(-c3ccnc(Nc4ccc(N5CCN(C)CC5)cc4)n3)cnn2n1 [GW696155X],potency estimated from few doses,AAK1; [1],35.4 nM
same,potency estimated from few doses,BMP2K; [1],344 nM
same,potency estimated from few doses,CLK4; [1],1570 nM
same,potency estimated from few doses,CSNK2A1;CSNK2A3; [1],416 nM
same,potency estimated from few doses,CSNK2A2; [1],201 nM
same,potency estimated from few doses,GAK,454 nM
same,potency estimated from few doses,NUAK1; [1],1030 nM
same,potency estimated from few doses,Q6ZSR9; [1],39.6 nM
same,potency estimated from few doses,SIK2; [1],781 nM
CS(=O)(=O)CCn1c(=O)c(Oc2ccc(F)cc2F)cc2cnc(NC3CCOCC3)nc21 [RO5027956-000],potency estimated from few doses,AAK1; [1],968 nM
same,potency estimated from few doses,BMP2K; [1],1020 nM
same,potency estimated from few doses,CLK1,1120 nM
same,potency estimated from few doses,CLK4; [1],1240 nM
same,potency estimated from few doses,CSNK2A1;CSNK2A3; [1],1100 nM
same,potency estimated from few doses,CSNK2A2; [1],1530 nM
same,potency estimated from few doses,FLT4,1390 nM
same,potency estimated from few doses,GAK,422 nM
same,potency estimated from few doses,GSK3A; [1],592 nM
same,potency estimated from few doses,GSK3B; [1],601 nM
same,potency estimated from few doses,PAK4; [1],1270 nM
same,potency estimated from few doses,PKN1; [1],1540 nM
same,potency estimated from few doses,PKN3,1230 nM
same,potency estimated from few doses,PRKAG1; [1],812 nM
same,potency estimated from few doses,Q6ZSR9; [1],932 nM
same,potency estimated from few doses,RET; [1],823 nM
same,potency estimated from few doses,SIK2; [1],1100 nM
NCC(NC(=O)c1cc(-c2cn[nH]c2)c(-c2ccnc3[nH]ccc23)s1)c1ccccc1.NCC(NC(=O)c1cc(-c2cn[nH]c2)c(-c2ccnc3[nH]ccc23)s1)c1ccccc1.O=C(O)C(F)(F)F.O=C(O)C(F)(F)F (stereo not shown) [GSK1325775A],potency estimated from few doses,"AAK1; compound concentrations: 100 nM and 1000 nM (sheet 'Samples'), CATDS: 3.6567153264384103E-2",1070 nM
same,potency estimated from few doses,"BMP2K; compound concentrations: 100 nM and 1000 nM (sheet 'Samples'), CATDS: 3.9732447761342798E-2",847 nM
same,potency estimated from few doses,"PKN1; compound concentrations: 100 nM and 1000 nM (sheet 'Samples'), CATDS: 2.9340466494355399E-2",2310 nM
same,potency estimated from few doses,"Q6ZSR9; compound concentrations: 100 nM and 1000 nM (sheet 'Samples'), CATDS: 4.0068531071680201E-2",829 nM
O=C1N=C(NCc2c(Cl)cccc2Cl)S/C1=C\c1ccc2ncccc2c1 [RO4600445-000],potency estimated from few doses,"AAK1; compound concentrations: 100 nM and 1000 nM (sheet 'Samples'), CATDS: 0.26661690920713499",1130 nM
same,potency estimated from few doses,"CLK4; compound concentrations: 100 nM and 1000 nM (sheet 'Samples'), CATDS: 0.27673451036998298",1050 nM
same,potency estimated from few doses,"Q6ZSR9; compound concentrations: 100 nM and 1000 nM (sheet 'Samples'), CATDS: 0.220638600653874",1680 nM
COC(=O)c1cccc(NC(=O)NC2CCN(c3ccnc(Nc4cc(OC)c(OC)c(OC)c4)n3)C2)c1 (stereo not shown) [GSK1379767A],potency estimated from few doses,"AAK1; compound concentrations: 100 nM and 1000 nM (sheet 'Samples'), CATDS: 0.10680715656565699",1510 nM
O=C(O)C(F)(F)F.O=c1[nH]ccc2nc(N[C@@H]3CCNC3)nc(Nc3ccc4c(c3)S(=O)(=O)CC4)c12 [GSK2181306A],potency estimated from few doses,"AAK1; compound concentrations: 100 nM and 1000 nM (sheet 'Samples'), CATDS: 1.0213142208507E-2",800 nM
same,potency estimated from few doses,"BMP2K; compound concentrations: 100 nM and 1000 nM (sheet 'Samples'), CATDS: 1.9243702463248E-2",190 nM
same,potency estimated from few doses,"CLK4; compound concentrations: 100 nM and 1000 nM (sheet 'Samples'), CATDS: 8.1810149624153006E-3",1760 nM
same,potency estimated from few doses,"CSNK2A1;CSNK2A3; compound concentrations: 100 nM and 1000 nM (sheet 'Samples'), CATDS: 0.112951755046268",11.3 nM
same,potency estimated from few doses,"CSNK2A2; compound concentrations: 100 nM and 1000 nM (sheet 'Samples'), CATDS: 0.17006619432900399",6.46 nM
same,potency estimated from few doses,"GSK3A; compound concentrations: 100 nM and 1000 nM (sheet 'Samples'), CATDS: 1.81293399995681E-2",213 nM
same,potency estimated from few doses,"GSK3B; compound concentrations: 100 nM and 1000 nM (sheet 'Samples'), CATDS: 1.53717620719534E-2",296 nM
same,potency estimated from few doses,MELK,1290 nM
same,potency estimated from few doses,"NUAK1; compound concentrations: 100 nM and 1000 nM (sheet 'Samples'), CATDS: 6.4011411937308901E-2",25.9 nM
same,potency estimated from few doses,"PAK4; compound concentrations: 100 nM and 1000 nM (sheet 'Samples'), CATDS: 3.0355378859093798E-2",85 nM
same,potency estimated from few doses,"PKN1; compound concentrations: 100 nM and 1000 nM (sheet 'Samples'), CATDS: 8.6733801464620904E-3",1380 nM
same,potency estimated from few doses,"PRKAG1; compound concentrations: 100 nM and 1000 nM (sheet 'Samples'), CATDS: 1.1132465742589101E-2",629 nM
same,potency estimated from few doses,"Q6ZSR9; compound concentrations: 100 nM and 1000 nM (sheet 'Samples'), CATDS: 1.2146463936907201E-2",503 nM
same,potency estimated from few doses,"RET; compound concentrations: 100 nM and 1000 nM (sheet 'Samples'), CATDS: 2.5699150815533801E-2",113 nM
same,potency estimated from few doses,"SIK2; compound concentrations: 100 nM and 1000 nM (sheet 'Samples'), CATDS: 1.23582822640132E-2",483 nM
